{"source": "PubChem BioAssay (NCATS)", "note": "Results filed as inconclusive are left out. Entries that show only a call come without a potency. The source made the active and inactive calls. The call rests on the fitted dose curve; in most records, active means well fitted inhibition curve with a large enough effect; inconclusive means small, poorly fitted or top-dose-only effect, or effect the other way; inactive means flat fitted curve, though single readings scatter. Potency means the concentration at half of the fitted maximal effect.", "data": [{"molecular_target": "ATP-dependent 6-phosphofructokinase (Trypanosoma brucei brucei) (UniProt O15648)", "sequence (O15648 whole entry, looked up)": "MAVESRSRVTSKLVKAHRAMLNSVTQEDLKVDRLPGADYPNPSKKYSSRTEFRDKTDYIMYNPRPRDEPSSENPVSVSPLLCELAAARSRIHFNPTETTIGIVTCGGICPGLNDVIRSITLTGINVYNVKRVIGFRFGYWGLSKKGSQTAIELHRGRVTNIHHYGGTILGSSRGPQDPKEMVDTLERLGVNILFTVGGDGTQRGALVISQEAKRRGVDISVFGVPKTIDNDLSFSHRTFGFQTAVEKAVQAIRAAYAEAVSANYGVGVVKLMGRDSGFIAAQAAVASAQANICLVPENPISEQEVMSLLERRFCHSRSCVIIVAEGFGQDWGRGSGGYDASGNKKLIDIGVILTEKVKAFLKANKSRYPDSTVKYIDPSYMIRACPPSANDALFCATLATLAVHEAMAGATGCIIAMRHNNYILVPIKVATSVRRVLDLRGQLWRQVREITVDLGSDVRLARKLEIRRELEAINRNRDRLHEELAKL", "assay": "qHTS Validation Assay to Find Inhibitors of T. brucei phosphofructokinase (AID 485368)", "details": "T. brucei PFK enzyme assay, qHTS 7-point titration; series mostly up to 57.5 µM", "text": "NIH Molecular Libraries Probe Production Network [MLPCN]\nNIH Chemical Genomics Center [NCGC]\nPI Name: Malcolm Walkinshaw, University of Edinburgh\nVarious species of the protozoan family Trypanosomatidae are responsible for a range of serious human diseases in tropical and subtropical areas of the world. […] Many of the disorders caused by trypanosomatids are fatal if left untreated, but most currently used drugs are inefficient and toxic.\nOxidative metabolism involving the mitochondrial tricarboxylic acid cycle and oxidative phosphorylation are repressed in these parasites, and recent RNA interference (RNAi) experiments have shown that even partial depletion of certain individual glycolytic enzymes can lead to the death of cultured parasites. One such glycolytic enzyme, phosphofructokinase (PFK), catalyzes the formation of fructose-1,6-bisphosphate (F1,6BP) and ADP from fructose-6-phosphate (F6P) and ATP, and in many metabolic circumstances makes an important contribution to the control of flux through the glycolytic pathway. As a specific glycolytic target, PFK is particularly attractive as it catalyzes the first irreversible step in glycolysis, and structural and kinetic studies have shown very substantial and essential differences from corresponding host enzymes, allowing for the discovery of parasite-selective inhibitors.\nThe goal of this screen is to find small-molecule inhibitors of T. brucei PFK using a biochemical assay that measures PFK activity as a function of ADP production. A luminescence-based assay for T. brucei PFK activity has been developed which uses luciferase to detect production of ADP. Traditional luciferase-based nucleotide detection reagents rely on ATP production as a direct substrate for the luciferase reaction; however, PFK catalyzes the transfer of a phosphate from ATP to F6P, resulting in the net depletion of ATP. To directly measure the ADP product of the PFK reaction, we used the ADP-Glo detection kit (Promega), which utilizes two separate reactions to 1) deplete all remaining uncatalyzed ATP and 2) convert all remaining ADP to ATP, which is then detected through a traditional luciferase-coupled reaction. Compounds were screened as a concentration-titration series that ranged from 57 uM to 0.7 nM.\nNCGC Assay Protocol Summary:\nSubstrate buffer was dispensed into white, solid 1536-well plates at 3uL/well in 0.1M triethanolamine (TEA) buffer, pH 8.0, containing final concentrations of 5 mM MgCl2, 0.01% Tween20, 0.5 mM fructose-6-phosphate (F6P) and 0.1mM ATP. Then, 23 nL of compounds or DMSO were delivered to each well using a pin tool. One uL T. brucei PFK (0.1M TEA, 0.01% Tween20, 0.1% bovine serum albumin (BSA) and 1.25nM PFK, final concentrations) was then dispensed, and plates were incubated at room temperature for 45 min. The luminescent detection reagent, ADP-Glo (Promega), was then added in two steps: the first reagent, ADP-Glo (which converts remaining uncatalyzed ATP), was added at 2.5uL/well and incubated for ten minutes at room temperature, and the second component, Kinase Detection reagent (which converts ADP to ATP as a substrate for luciferase-based luminescence), was added immediately after at 5uL/well, followed by one final ten minute room temperature incubation. The plates were measured on a ViewLux plate reader for luminescent signal using a clear filter with a one second exposure. The %Activity was determined from the corrected luminescence values. As no specific T. brucei PFK inhibitors have been identified in the literature, 1x (1.25nM) and 0x PFK enzyme controls (untreated) were included to normalize %Activity of identified inhibitors; 0x enzyme values corresponded to 100%Activity (full inhibition), while 1x PFK enzyme values were used to normalize 0%Activity (no inhibition).\nConcentration-response curves were fitted to the signals arising from the resulting luminescence. […]", "values": [{"smiles": "O=C1C(SCCO)=C(SCCO)C(=O)c2ccccc21", "Potency": "12 µM (active)"}, {"smiles": "O=Nc1ccc2oc(=O)ccc2c1", "Potency": "19 µM (active)"}, {"smiles": "CCCCN1CCC(n2c(=O)[nH]c3ccccc32)CC1", "Potency": "inactive"}, {"smiles": "Cn1c(=O)c2[nH]c(-c3ccccc3)nc2n(C)c1=O", "Potency": "inactive"}, {"smiles": "NC[C@H]1O[C@@H](n2cnc3c(N)ncnc32)[C@H](O)[C@@H]1O", "Potency": "inactive"}, {"smiles": "CN1CCC[C@H]1c1cccnc1", "Potency": "inactive"}, {"smiles": "O=c1[nH]c2cc(C(F)(F)F)ccc2n1-c1cc(C(F)(F)F)ccc1O", "Potency": "inactive"}, {"smiles": "CCC1C(=O)OCC1Cc1cncn1C", "note": "(stereo not given)", "Potency": "inactive"}, {"smiles": "O=[N+]([O-])c1ccc(CSc2ncnc3c2ncn3[C@@H]2O[C@H](CO)[C@@H](O)[C@H]2O)cc1", "Potency": "15.1 µM (active)"}, {"smiles": "CNC(=O)[C@H]1O[C@@H](n2cnc3c(NCc4ccc(N)cc4)ncnc32)[C@H](O)[C@@H]1O", "Potency": "inactive"}, {"smiles": "N[C@@H](CC(=O)O)C(=O)O", "Potency": "inactive"}, {"smiles": "CC(=O)/C=C1\\C(=O)N(C)c2ccccc21", "Potency": "inactive"}, {"smiles": "NC(=O)C1=CN(C2OC(COP(=O)(O)OP(=O)(O)OC[C@H]3O[C@@H](n4cnc5c(N)ncnc54)[C@H](OP(=O)(O)O)[C@@H]3O)C(O)C2O)C=CC1", "note": "(stereo not given in full)", "Potency": "inactive"}, {"smiles": "NC(=O)C(=O)O", "Potency": "inactive"}, {"smiles": "CN1C2CC(OC(=O)[C@H](CO)c3ccccc3)CC1C1OC12", "note": "(stereo not given in full)", "Potency": "inactive"}, {"smiles": "COc1cc(SC)ccc1C(=O)N1CCC(Cc2ccccc2)CC1", "Potency": "inactive"}, {"smiles": "O=C(Nc1ccccc1)c1cc([N+](=O)[O-])ccc1Cl", "Potency": "inactive"}, {"smiles": "CCCCCCCC/C=C\\CCCCCCCC(=O)NCCO", "Potency": "inactive"}, {"smiles": "Oc1cc(O)cc(/C=C/c2ccc(O)c(O)c2)c1", "Potency": "3.79 µM (active)"}, {"smiles": "S=C(S)OC1CC2CC1C1CCCC21", "note": "(stereo not given)", "Potency": "inactive"}, {"smiles": "COc1ccccc1N1CCN(CCN(C(=O)c2ccc(I)cc2)c2ccccn2)CC1", "Potency": "inactive"}, {"smiles": "C#CCN1C(C)=C(C(=O)OC)C(c2cccc([N+](=O)[O-])c2)C(C(=O)OCC)=C1C", "note": "(stereo not given)", "Potency": "inactive"}, {"smiles": "O=C(Nc1cccc(C(=O)Nc2ccc(S(=O)(=O)O)c3cc(S(=O)(=O)O)cc(S(=O)(=O)O)c23)c1)Nc1cccc(C(=O)Nc2ccc(S(=O)(=O)O)c3cc(S(=O)(=O)O)cc(S(=O)(=O)O)c23)c1", "Potency": "0.0379 µM (active)"}, {"smiles": "NCCSSCCN", "Potency": "inactive"}, {"smiles": "C[C@@H](CN1CCC(Cc2ccccc2)CC1)[C@@H](O)c1ccc(O)cc1", "Potency": "inactive"}, {"smiles": "O=C(O)CNC(=O)C(CS)Cc1ccccc1", "note": "(stereo not given)", "Potency": "inactive"}, {"smiles": "NC(=S)c1ccc[n+]([C@@H]2O[C@@H](COP(=O)([O-])OP(=O)(O)OC[C@H]3O[C@@H](n4cnc5c(N)ncnc54)[C@H](OP(=O)(O)O)[C@@H]3O)C(O)C2O)c1", "note": "(stereo not given in full)", "Potency": "inactive"}, {"smiles": "O=C(O)CC1CCCc2ccccc2C1O", "note": "(stereo not given)", "Potency": "inactive"}, {"smiles": "CC(C)NCC(O)COc1cccc2ccccc12", "note": "(stereo not given)", "Potency": "inactive"}, {"smiles": "CCCCCCCCc1ccc(-c2ccc(C(=O)O)cc2)cc1", "Potency": "inactive"}, {"smiles": "C[N+](C)(C)CCOP(=O)(O)OP(=O)([O-])OC[C@H]1O[C@@H](n2ccc(N)nc2=O)[C@H](O)[C@@H]1O", "Potency": "inactive"}, {"smiles": "O=c1[nH]c2cc([N+](=O)[O-])c([N+](=O)[O-])cc2[nH]c1=O", "Potency": "inactive"}, {"smiles": "NC(=S)NCCC[C@H](N)C(=O)O", "Potency": "19 µM (active)"}, {"smiles": "O=C(O)[C@@H]1C[C@H](C(=O)O)N1", "Potency": "inactive"}, {"smiles": "C[N+]1(C)CCC(OC(=O)C(c2ccccc2)c2ccccc2)CC1", "Potency": "inactive"}, {"smiles": "N=c1ccn2c(n1)O[C@H]1[C@H](O)[C@@H](CO)O[C@H]12", "Potency": "inactive"}, {"smiles": "O=C1NC(O)=NC1(c1ccccc1)c1ccccc1", "Potency": "inactive"}, {"smiles": "Cc1ccc(O)c(N=Nc2ccccc2)n1", "Potency": "15.1 µM (active)"}, {"smiles": "Clc1ccc(N2CCN(Cc3c[nH]c4ncccc34)CC2)cc1", "Potency": "inactive"}, {"smiles": "CCN(CC)c1ncnc2c1ncn2[C@@H]1O[C@H](COP(=O)(O)OP(=O)(O)C(Br)(Br)P(=O)(O)O)[C@@H](O)[C@H]1O", "Potency": "inactive"}]}]}
